Experimental data: PubChem BioAssay AID1159580 (chemical genetic matrix, 2015)
In all, about 5,500 compounds went through this assay and about 2,000 (36%) were called active. Roughly 18% stayed inconclusive and do not appear here. No stated cut-off is given here; in the data, active means normalized growth mostly below about 0.91 (no sharp cut-off); inconclusive means no clear call, values can overlap the other calls; inactive means mostly above about 0.92. Some of the results follow.

Assay: chemical genetic growth profiling, strain panel (AID 1159580);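 further: tested at 20 µM; growth read once vehicle control cultures reached saturation at 30 °C; 1 = growth at the plate median or of vehicle wells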
Settings: S. cerevisiae deletion strains, growth OD
[1] = locus YAR019C, strain CDC15, stronger effect = lower value
[2] = locus YBL105C, strain PKC1, stronger effect = lower value
[3] = locus YBR135W, strain CKS1, stronger effect = lower value
[4] = locus YBR136W, strain MEC1, stronger effect = lower value
[5] = locus YBR160W, strain CDC28, stronger effect = lower value
[6] = locus YDL017W, strain CDC7, stronger effect = lower value
[7] = locus YDL028C, strain MPS1, stronger effect = lower value
[8] = locus YDL101C, strain DUN1, stronger effect = lower value
[9] = locus YDL108W, strain KIN28, stronger effect = lower value
[10] = locus YDL214C, strain PRR2, stronger effect = lower value
[11] = locus YDR052C, strain DBF4, stronger effect = lower value
[12] = locus YDR054C, strain cdc34, stronger effect = lower value
[13] = locus YDR226W, strain ADK1, stronger effect = lower value
[14] = locus YDR477W, strain SNF1, stronger effect = lower value
[15] = locus YER123W, strain YCK3, stronger effect = lower value
[16] = locus YER133W, strain GLC7, stronger effect = lower value
[17] = locus YFL009W, strain cdc4, stronger effect = lower value
[18] = locus YFL029C, strain CAK1, stronger effect = lower value
[19] = locus YFR003C, strain YPI1, stronger effect = lower value
[20] = locus YFR019W, strain FAB1, stronger effect = lower value
[21] = locus YFR028C, strain CDC14, stronger effect = lower value
[22] = locus YGR040W, strain KSS1, stronger effect = lower value
[23] = locus YGR052W, strain FMP48, stronger effect = lower value
[24] = locus YGR092W, strain DBF2, stronger effect = lower value
[25] = locus YHR079C, strain IRE1, stronger effect = lower value
[26] = locus YHR082C, strain KSP1, stronger effect = lower value
[27] = locus YHR205W, strain SCH9, stronger effect = lower value
[28] = locus YIL147C, strain SLN1, stronger effect = lower value
[29] = locus YJL095W, strain BCK1, stronger effect = lower value
[30] = locus YJL157C, strain FAR1, stronger effect = lower value
[31] = locus YJR016C, strain ILV3, stronger effect = lower value
[32] = locus YJR066W, strain TOR1 (second series), stronger effect = lower value
[33] = locus YJR066W, strain TOR1, stronger effect = lower value
[34] = locus YKL048C, strain ELM1, stronger effect = lower value
[35] = locus YKL067W, strain YNK1, stronger effect = lower value
[36] = locus YKL101W, strain HSL1, stronger effect = lower value
[37] = locus YKL193C, strain SDS22, stronger effect = lower value
[38] = locus YKL203C, strain TOR2, stronger effect = lower value
[39] = locus YLR113W, strain HOG1, stronger effect = lower value
[40] = locus YLR133W, strain CKI1, stronger effect = lower value
[41] = locus YLR403W, strain SFP1, stronger effect = lower value
[42] = locus YML070W, strain DAK1, stronger effect = lower value
[43] = locus YMR001C, strain CDC5, stronger effect = lower value
[44] = locus YMR205C, strain PFK2 (second series), stronger effect = lower value
[45] = locus YMR277W, strain FCP1, stronger effect = lower value
[46] = locus YNL006W, strain LST8, stronger effect = lower value
[47] = locus YNL020C, strain ARK1, stronger effect = lower value
[48] = locus YNL161W, strain CBK1, stronger effect = lower value
[49] = locus YNL183C, strain NPR1, stronger effect = lower value
[50] = locus YNL207W, strain RIO2, stronger effect = lower value
[51] = locus YNL222W, strain SSU72, stronger effect = lower value
[52] = locus YNL307C, strain MCK1 (second series), stronger effect = lower value
[53] = locus YOL078W, strain AVO1, stronger effect = lower value
[54] = locus YOL136C, strain PFK27, stronger effect = lower value
[55] = locus YOR061W, strain CKA2, stronger effect = lower value
[56] = locus YOR119C, strain RIO1, stronger effect = lower value
[57] = locus YOR231W, strain MKK1, stronger effect = lower value
[58] = locus YOR329C, strain SCD5, stronger effect = lower value
[59] = locus YPL031C, strain PHO85, stronger effect = lower value
[60] = locus YPL153C, strain RAD53, stronger effect = lower value
[61] = locus YPL204W, strain HRR25, stronger effect = lower value
[62] = locus YPL209C, strain IPL1, stronger effect = lower value
[63] = locus YPL256C, strain CLN2, stronger effect = lower value
[64] = locus YPR025C, strain CCL1, stronger effect = lower value
[65] = locus YPR111W, strain DBF20, stronger effect = lower value
[66] = strain NNK1, stronger effect = lower value
[67] = strain TSCII, stronger effect = lower value

Measured: normalized growth

C#CCSC1=NNC(c2ccccn2)S1 (stereo not drawn)
inactive: [2] 0.945 | [3] 0.928 | [4] 0.924 | [5] 0.932 | [6] 0.947 | [7] 0.917 | [9] 0.932 | [11] 0.94 | [13] 0.975 | [19] 0.957 | [28] 0.932 | [62] 0.951 | [64] 0.931 | [65] 0.928
active: [1] 0.583 | [8] 0.45 | [10] 0.163 | [12] 0.531 | [14] 0.136 | [15] 0.125 | [16] 0.162 | [17] 0.573 | [18] 0.517 | [20] 0.111 | [21] 0.763 | [22] 0.176 | [23] 0.175 | [24] 0.119 | locus YHR030C, strain SLT2, stronger effect = lower value 0.135 | [25] 0.122 | [26] 0.21 | [27] 0.123 | [29] 0.129 | [30] 0.119 | [31] 0.596 | [32] 0.124 | [33] 0.172 | [34] 0.262 | [35] 0.137 | [36] 0.173 | [37] 0.618 | [38] 0.153 | [39] 0.225 | [40] 0.152 | [41] 0.045 | [42] 0.12 | [43] 0.821 | [44] 0.167 | [45] 0.481 | [46] 0.892 | [47] 0.137 | [48] 0.738 | [49] 0.171 | [50] 0.811 | [51] 0.635 | [52] 0.151 | [53] 0.527 | [54] 0.13 | [55] 0.183 | [56] 0.139 | [57] 0.149 | [58] 0.855 | [59] 0.162 | [60] 0.126 | [61] 0.141 | [63] 0.149 | [66] 0.408 | [67] 0.541

O=C(CSC1=NNC(c2ccccn2)S1)Nc1ccccc1 (stereo not drawn)
inactive: [1] 1 | [2] 0.998 | [3] 0.994 | [4] 1 | [5] 1 | [6] 1.01 | [7] 0.998 | [8] 0.997 | [9] 1 | locus YDL132W, strain cdc53, stronger effect = lower value 0.995 | [10] 0.984 | [11] 0.994 | [12] 1 | [13] 1 | [14] 0.971 | [15] 0.951 | [16] 0.962 | [17] 1 | [18] 0.998 | [19] 1.01 | [20] 0.966 | [21] 1 | [22] 0.976 | [23] 1.08 | [24] 0.929 | [25] 1.08 | [26] 1.27 | [27] 0.97 | [28] 1 | [29] 1.08 | locus YJL128C, strain PBS2, stronger effect = lower value 0.976 | [30] 0.934 | [31] 1 | [32] 0.942 | [33] 1.27 | [34] 0.949 | [35] 0.987 | [36] 0.981 | [37] 0.997 | [38] 1.03 | [39] 1.06 | [40] 0.933 | [41] 0.92 | [42] 0.966 | [43] 1 | [44] 0.955 | [45] 1 | [46] 1.02 | [47] 0.936 | [48] 0.999 | [49] 1.01 | [50] 0.995 | [51] 1 | [52] 0.949 | [53] 0.995 | [54] 0.967 | [55] 0.96 | [56] 0.973 | [57] 1.11 | [58] 1 | [59] 0.973 | [60] 0.955 | [61] 0.923 | [62] 1 | [63] 1.03 | [64] 0.999 | locus YPR106W, strain ISR1, stronger effect = lower value 1.01 | [65] 1.01 | [66] 0.995 | [67] 0.996
